# In the supplement of paper PMC4723716:
# ± gives the uncertainty stated by the source. In all, about 9,900 compounds were measured (“viability index relative to DMSO control”: median about 1, lowest 2% from about 0.85 on). The sample holds the lowest values, similar compounds and a random draw of the others, so the mix is not that of the screen.
# Tested on: Plasmodium falciparum NF54 stage V gametocytes
# Assay: viability index relative to DMSO control (fraction); higher = less gametocyte killing
# Conditions: 2.5 µM, incubation time: 72 h
# Method: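 Broad DOS informer set and blood-stage-active DOS compounds screened in duplicate at 2.5 µM against P. falciparum NF54 stage V gametocytes with the serum-free one-step SaLSSA (1536-well): 72 h at 37 °C under low oxygen, then saponin lysis and MitoTracker Red CMXRos staining, with high-content imaging. Viability index = viable-object count divided by the plate mean of DMSO wells (0 = killed, about 1 = inactive).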
# [1] = library set: Broad Institute DOS
# [2] = library set: Broad Institute Blood Stage
SMILES,viability index [1],viability index [2]
N#Cc1cccc(-c2ccc3c(c2)[C@@H]2[C@@H](CCN2S(=O)(=O)c2ccc(F)cc2)[C@H](CO)N3)c1,0.844 ± 0.062,–
C[C@H]1CN([C@@H](C)CO)C(=O)c2cc(C#Cc3ccccc3)cnc2O[C@@H]1CN(C)C(=O)c1ccccc1,0.919 ± 0.071,–
C[C@@H]1CN([C@H](C)CO)C(=O)c2cccc(NC(=O)NC3CCCCC3)c2O[C@H]1CN(C)Cc1ccc(C(F)(F)F)cc1,1.01 ± 0.083,–
COc1ccc2c3c([nH]c2c1)[C@H](CO)N(C[C@]31CN(CC2CC2)C1)C(=O)CN(C)C,1.07 ± 0.032,–
Cc1noc(C)c1NC(=O)N(C)C[C@@H]1OCc2cnnn2CCCC(=O)N([C@H](C)CO)C[C@@H]1C,1.09 ± 0.08,–
COc1ccc2c3c([C@H](CO)N(C[C@]33CCN(CC3)C(=O)Nc3ccc(F)cc3F)C(=O)Nc3ccc(F)cc3)n(C)c2c1,1.04 ± 0.029,–
C[C@H]1CN([C@@H](C)CO)C(=O)CCCn2nncc2CO[C@@H]1CN(C)Cc1ccccc1C(=O)O,1.04 ± 0.031,–
OC[C@@H]1[C@H](c2ccc(-c3cccnc3)cc2)[C@@H]2CN(Cc3ccccn3)CCCCN12,1.04 ± 0.06,–
CN(C)C(=O)c1cccc(-c2ccc([C@@H]3[C@@H]4CN(Cc5ccccc5F)C[C@H]3N4)cc2)c1,0.977 ± 0.016,–
O=C(C[C@H]1CC[C@H](NS(=O)(=O)c2ccc(F)cc2)[C@@H](CO)O1)N1CCN(c2ccccc2)CC1,1.09 ± 0.13,–
O=S(=O)(c1ccccc1)N1CCCCN2[C@@H](CO)[C@@H](c3ccc(C#CC4CCCC4)cc3)[C@@H]2C1,0.8429 ± 0.006,–
COc1ccc2c3c([C@@H](CO)N(C[C@]33CCN(CC3)C(=O)Nc3cccc(F)c3)C(=O)CN3CCOCC3)n(C)c2c1,0.993 ± 0.12,–
C[C@H]1CN([C@@H](C)CO)C(=O)CCCn2nncc2CO[C@H]1CN(C)C(=O)c1ccc2ccn(C)c2c1,1.015 ± 0.0067,–
C[C@H]1CN([C@@H](C)CO)C(=O)c2cc(C#Cc3ccccc3)cnc2O[C@H]1CN(C)C(=O)c1ccccc1,0.572 ± 0.14,–
Cc1ccc(S(=O)(=O)N2CC[C@@H]3[C@@H](CO)Nc4ccc(-c5cccc(C(=O)N(C)C)c5)cc4[C@@H]32)cc1,0.837 ± 0.012,–
O=C(C[C@H]1CC[C@@H]2[C@H](COC[C@@H](O)CN2S(=O)(=O)c2ccc(F)cc2)O1)NCCN1CCCCC1,1.113 ± 0.0099,–
N#C[C@H]1[C@@H](c2ccccc2-c2ccccc2F)[C@@H](CO)N1C(=O)c1cccc(F)c1,1.16 ± 0.25,–
O=C(Cc1ccncc1)N1CC[C@@H]2[C@H](CO)Nc3ccc(Br)cc3[C@@H]21,1.077 ± 0.0015,–
Cc1noc(C)c1S(=O)(=O)N(C)C[C@@H]1OCCCC[C@@H](C)Oc2ccc(N(C)C)cc2C(=O)N([C@@H](C)CO)C[C@@H]1C,1.08 ± 0.068,–
COc1ccccc1-c1ccc2c(c1)[C@H]1[C@H](CCN1C(=O)C1CCC1)[C@@H](CO)N2,0.865 ± 0.097,–
CC(C)(C)S(=O)N1Cc2cc(C(=O)O)nc(-c3cccc(-c4cc5ccccc5o4)c3)c2[C@@H]1CCO (stereo partly specified),1.03 ± 0.023,–
C[C@H](CO)N1C[C@H](C)[C@H](CN(C)Cc2ccc(C(=O)Nc3ccccc3N)cc2)OCc2cnnn2CCCC1=O,0.953 ± 0.042,–
O=C(NCC[C@@H]1CC[C@@H](NS(=O)(=O)Cc2ccccc2)[C@@H](CO)O1)C1CCCCC1,0.968 ± 0.15,–
C[C@@H]1CCn2nncc2COC[C@H]2CCCN2C1=O,1.04 ± 0.058,–
C[C@H](CO)N1C[C@H](C)[C@H](CN(C)C(=O)Nc2ccccc2C(F)(F)F)OCc2cnnn2CCCC1=O,1.03 ± 0.014,–

SMILES,viability index [1],viability index [2]
COc1ccccc1C#Cc1ccc([C@@H]2[C@@H](CO)N(C(=O)C3CCC3)[C@H]2C#N)cc1,1.06 ± 0.047,–
CS(=O)(=O)N1C[C@@H]2N[C@H](C1)[C@@H]2c1ccc(-c2ccccc2)cc1,0.706 ± 0.03,–
COc1cccc(C#Cc2ccc([C@@H]3[C@H](C#N)N(C(=O)c4ccccn4)[C@H]3CO)cc2)c1,0.929 ± 0.051,–
CO[C@H]1CN(C)C(=O)c2cc(NC(=O)C3CCCCC3)ccc2OC[C@H](C)N(Cc2cccnc2)C[C@H]1C,1.037 ± 0.0049,–
CCc1csc(N2[C@H](CO)[C@H](c3ccccc3)[C@@H]2CNC)n1,0.372 ± 0.18,–
O=C(Nc1ccccc1F)N1CCCCN2[C@H](CO)[C@H](c3ccc(/C=C/c4ccccc4)cc3)[C@@H]2C1,1.01 ± 0.021,–
C/C=C/c1ccc([C@H]2[C@@H](CO)N(c3nc(CC)cs3)[C@H]2C#N)cc1,1.09 ± 0.035,–
CN(C)CC(=O)N1[C@H](C#N)[C@@H](c2ccc(C#CC3CCCCC3)cc2)[C@H]1CO,1.05 ± 0.039,–
COc1ccccc1-c1ccc2c(c1)[C@H]1[C@H](CCN1Cc1ccccc1F)[C@@H](CO)N2,1.02 ± 0.035,–
C[C@@H]1CN([C@H](C)CO)C(=O)c2ccccc2-c2ccccc2CO[C@@H]1CN(C)Cc1ccccc1C(F)(F)F,0.806 ± 0.11,–
C[C@H]1CN([C@@H](C)CO)C(=O)c2cc(/C=C/c3ccccc3)cnc2O[C@H]1CN(C)S(=O)(=O)c1ccccc1F,1.03 ± 0.12,–
O=C(c1ccncc1)N1CC2(C1)[C@H](c1ccccc1)[C@@H](CO)N2CC1CC1,1.08 ± 0.016,–
CN(C)C(=O)C[C@@H]1C=C[C@H](NC(=O)c2ccc(F)cc2)[C@@H](CO)O1,1.11 ± 0.097,–
O=S(=O)(c1ccccc1)N1CCCCN2[C@H](CO)[C@H](c3ccc(C#CC4CCCC4)cc3)[C@H]2C1,0.8253 ± 0.0077,–
CC(C)C#Cc1ccc([C@H]2[C@H](CO)N3C(=O)CN(C(=O)Cc4ccccc4)C[C@@H]23)cc1,1.08 ± 0.08,–
O=C(C[C@H]1CC[C@@H]2[C@H](COC[C@H](O)CN2Cc2ccc3c(c2)OCO3)O1)N1CCCCC1,1.01 ± 0.072,–
O=C(CC1CC1)N1CC2(C1)[C@@H](c1ccccc1)[C@H](CO)N2C(=O)c1ccccn1,1 ± 0.013,–
COc1ccc(-c2ccc([C@H]3[C@H]4CNC[C@@H]3N4S(=O)(=O)c3cn(C)cn3)cc2)cc1,1.0563 ± 0.00097,–
COC(=O)C[C@H]1CC[C@@H]2[C@H](COc3ccc(NC(=O)Nc4cccc(C#N)c4)cc3C(=O)N2C)O1,1.1 ± 0.091,–
CC(C)C#Cc1ccc([C@@H]2[C@@H](CO)N(C(=O)c3cccc(F)c3)[C@H]2C#N)cc1,1.17 ± 0.073,–
O=C(Nc1cccc(F)c1)N1CCCCN2[C@H](CO)[C@H](c3ccc(C#Cc4cccnc4)cc3)[C@@H]2C1,1.05 ± 0.024,–
N#C[C@@H]1[C@@H](c2ccc(C#CC3(O)CCCC3)cc2)[C@@H](CO)N1C(=O)C1CCCCC1,1.11 ± 0.019,–
CC(=O)NC[C@H]1[C@@H](c2ccc(C#Cc3ccccc3F)cc2)[C@@H](CO)N1C(C)=O,1.05 ± 0.002,–
COc1ccc(S(=O)(=O)N(C)C[C@@H]2Oc3ccc(NC(=O)Nc4ccc(C(F)(F)F)cc4)cc3C(=O)N([C@H](C)CO)C[C@H]2C)cc1,0.957 ± 0.08,–
COc1ccccc1NC(=O)N1C[C@H](O)COC[C@H]2O[C@H](CC(=O)NCCc3ccncc3)CC[C@@H]21,1.08 ± 0.062,–

SMILES,viability index [1],viability index [2]
O=C(c1cccc(F)c1)N1CC(=O)N2[C@H](C1)[C@@H](c1ccc(-c3cccnc3)cc1)[C@@H]2CO,–,0.817 ± 0.042
COc1ccc(CN2C[C@]3(CN(C3)S(=O)(=O)c3ccc(C)cc3)c3c([nH]c4cc(OC)ccc34)[C@H]2CO)cc1,0.793 ± 0.014,–
COc1ccc2c3c([nH]c2c1)[C@@H](CO)N(C[C@]31CCN(CC1)C(=O)Nc1ccc(F)cc1F)C(C)=O,1.07 ± 0.056,–
Cc1ccccc1-c1ccc([C@@H]2[C@H](CO)N3CCCCN(S(=O)(=O)Cc4ccccc4)C[C@@H]23)cc1,0.74 ± 0.039,–
CCCNC(=O)N1C[C@]2(CCN(CC2)C(=O)Nc2cccc(F)c2)c2c([C@H]1CO)n(C)c1cc(OC)ccc21,0.991 ± 0.079,–
O=C(Nc1ccc(F)cc1)N1CC(=O)N2[C@H](CO)[C@H](c3ccc(-c4cccc(F)c4)cc3)[C@H]2C1,1.05 ± 0.019,–
COc1ccc2c3c([nH]c2c1)[C@@H](CO)N(Cc1nccs1)C[C@]31CCN(Cc2cccnc2)CC1,0.98 ± 0.062,–
COc1ccccc1-c1ccc2c(c1)[C@@H]1[C@@H](CCN1S(=O)(=O)c1ccc(C)cc1)[C@H](CO)N2,0.836 ± 0.028,–
C[C@@H]1CN([C@H](C)CO)C(=O)c2cccc(NC(=O)c3nc4ccccc4s3)c2O[C@H]1CN(C)C(=O)Nc1ccc2c(c1)OCO2,0.9047 ± 0.0069,–
CC(C)CC#Cc1ccc([C@@H]2[C@@H](CO)N3CCCCN(C(=O)Nc4ccccc4)C[C@@H]23)cc1,1 ± 0.15,–
C/C=C/c1ccc([C@H]2[C@@H](CO)N3C(=O)CN(S(=O)(=O)c4ccccc4)C[C@H]23)cc1,0.975 ± 0.12,–
COc1ccc(S(=O)(=O)N(C)C[C@@H]2Oc3c(NC(=O)c4nc5ccccc5s4)cccc3C(=O)N([C@H](C)CO)C[C@@H]2C)cc1,0.951 ± 0.047,–
CN(C)CC(=O)N1[C@H](C#N)[C@H](c2ccc(C#CC3CCCCC3)cc2)[C@@H]1CO,0.981 ± 0.11,–
COc1ccccc1C#Cc1ccc([C@H]2[C@@H](C#N)N(C(=O)C3CCC3)[C@@H]2CO)cc1,1.05 ± 0.038,–
COC(=O)C[C@@H]1CC[C@@H]2[C@@H](COc3ccc(NC(=O)c4ccc(C(F)(F)F)cc4)cc3C(=O)N2C)O1,1.13 ± 0.065,–
C[C@@H]1CN([C@@H](C)CO)C(=O)c2cc(NS(=O)(=O)c3cccs3)ccc2O[C@@H](C)CCCCO[C@H]1CN(C)C(=O)c1ccncc1,1.07 ± 0.045,–
CC(C)C#Cc1ccc([C@H]2[C@@H](CO)N3C(=O)CN(C(=O)c4ccc5c(c4)OCO5)C[C@@H]23)cc1,1.03 ± 0.021,–
N#Cc1cccc(-c2ccc([C@H]3[C@@H]4CN(C(=O)c5ccc6c(c5)OCO6)C[C@H]3N4)cc2)c1,1.09 ± 0.072,–
O=C(c1ccc2c(c1)OCO2)N1C[C@@H]2N[C@H](C1)[C@@H]2c1ccc(-c2cncnc2)cc1,1.08 ± 0.035,–
COc1ccc(C#Cc2ccc([C@@H]3[C@@H](CO)N4CCCCN(C(=O)Nc5cccc(F)c5)C[C@H]34)cc2)cc1,–,0.654 ± 0.049
COc1ccccc1C#Cc1ccc([C@H]2[C@@H](CO)N(C(=O)C3CC3)[C@H]2C#N)cc1,–,0.849 ± 0.047
Cc1ccccc1-c1ccc([C@@H]2[C@@H]3CN(S(=O)(=O)Cc4ccccc4)C[C@H]2N3)cc1,0.854 ± 0.034,–
Cc1noc(C)c1S(=O)(=O)Nc1ccc2c(c1)C(=O)N([C@@H](C)CO)C[C@@H](C)[C@@H](CN(C)C(=O)Nc1cccc3ccccc13)OCCCC[C@H](C)O2,0.828 ± 0.11,–
COc1ccccc1CN1CC[C@@H]2[C@H]1c1cc(-c3cccc(C(=O)N(C)C)c3)ccc1N[C@@H]2CO,1.09 ± 0.028,–
